Drawing on PubChem BioAssay (EPA / NIEHS), this text covers outcome and AC50 for six molecules.

Read-out in experiment [1]: Interleukin-6 (IL6), IL6 (gene 3569)
The experiment is described as follows: BSK_CASM3C_IL6: BioMAP Diversity Plus: CASM3C Assay for Interleukin-6 (IL6) Biomarker Activity for (AID 2283040). The note with it: primary human coronary artery smooth muscle cells; actives raise or lower the signal.

Read-out in experiment [2]: Tissue plasminogen activator (tPA), PLAT (gene 5327)
The experiment in a line: BSK_BE3C_tPA: BioMAP Diversity Plus: BE3C Assay for Tissue plasminogen activator (tPA) Biomarker Activity (AID 2283041).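 Note: tPA level quantified by ELISA one day after compound addition.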 To be noted: primary human bronchial epithelial cells; actives raise or lower the signal. The method, boiled down:
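Human primary bronchial epithelial cells were dosed with chemical and tPA biomarker levels measured by ELISA 24 hours later. Activity was fitted bidirectionally against DMSO as negative control and baseline.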

Read-out in experiment [3]: Interleukin-8 (IL8), CXCL8 (gene 3576)
The experiment is described as follows: BSK_CASM3C_IL8: BioMAP Diversity Plus: CASM3C Assay for Interleukin-8 (IL8) Biomarker Activity (AID 2283042).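 Note: IL-8 protein level quantified by ELISA.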 To be noted: primary human coronary artery smooth muscle cells; actives raise or lower the signal.

Read-out in experiment [4]: Human Leukocyte Antigen - DR isotype (HLADR), HLA-DRA (gene 3122)
The experiment is described as follows: BSK_CASM3C_HLADR: BioMAP Diversity Plus: CASM3C Assay for Human Leukocyte Antigen - DR isotype (HLADR) Biomarker Activity (AID 2283043).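 Note: cell-surface HLA-DR protein level quantified by ELISA.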 To be noted: primary human coronary artery smooth muscle cells; actives raise or lower the signal.

Read-out in experiment [5]: Macrophage colony-stimulating factor (MCSF), CSF1 (gene 1435)
The experiment in a line: BSK_CASM3C_MCSF: BioMAP Diversity Plus: CASM3C Assay for Macrophage colony-stimulating factor (MCSF) Biomarker Activity (AID 2283044).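 Note: M-CSF protein amount quantified by ELISA after 24 h exposure.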 The note with it: primary human coronary artery smooth muscle cells; actives raise or lower the signal.

Read-out in experiment [6]: Low-density lipoprotein receptor (LDLR), LDLR (gene 3949)
The experiment in a line: BSK_CASM3C_LDLR: BioMAP Diversity Plus: CASM3C Assay for Low-density lipoprotein receptor (LDLR) Biomarker Activity (AID 2283045).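 Note: LDLR protein level on the cell surface quantified by ELISA.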 To be noted: primary human coronary artery smooth muscle cells; actives raise or lower the signal.

Read-out in experiment [7]: Monocyte Chemoattractant Protein-1 (MCP1), CCL2 (gene 6347)
The experiment is described as follows: BSK_CASM3C_MCP1: BioMAP Diversity Plus: CASM3C Assay for Monocyte Chemoattractant Protein-1 (MCP1) Biomarker Activity (AID 2283046).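 Note: MCP-1 level quantified by ELISA 24 h after dosing.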 The note with it: primary human coronary artery smooth muscle cells; actives raise or lower the signal.

Experiment [8] can be described thus: BSK_CASM3C_Proliferation: Cell Proliferation Assessment in the BioMAP Diversity Plus: CASM3C Assay (AID 2283047).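 Note: sulforhodamine B total protein stain as relative cell number at 560 nm; sub-confluent cells exposed 48 h before staining; fitted both ways against DMSO so gain or loss of cell number.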 To be noted: primary human coronary artery smooth muscle cells.
Read-out in experiment [9]: Monokine induced gamma interferon (MIG), CXCL9 (gene 4283)
The experiment is described as follows: BSK_CASM3C_MIG: BioMAP Diversity Plus: CASM3C Assay for Monokine induced gamma interferon (MIG) Biomarker Activity (AID 2283048).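 Note: MIG protein level measured by ELISA.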 The note with it: primary human coronary artery smooth muscle cells; actives raise or lower the signal.

Read-out in experiment [10]: serum amyloid A (SAA), SAA1 (gene 6288)
The experiment in a line: BSK_CASM3C_SAA: BioMAP Diversity Plus: CASM3C Assay for serum amyloid A (SAA) Biomarker Activity (AID 2283049).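 Note: SAA protein level quantified by ELISA.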 To be noted: primary human coronary artery smooth muscle cells; actives raise or lower the signal.

Experiment [11] can be described thus: BSK_CASM3C_SRB: Viability Assessment in the BioMAP Diversity Plus: CASM3C Assay (AID 2283050).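 Note: total protein by SRB staining as cytotoxicity measure in parallel cultures.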 The note with it: primary human coronary artery smooth muscle cells.
Read-out in experiment [12]: Thrombomodulin, THBD (gene 7056)
The experiment in a line: BSK_CASM3C_Thrombomodulin: BioMAP Diversity Plus: CASM3C Assay for Thrombomodulin Biomarker Activity (AID 2283051).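 Note: thrombomodulin protein level measured by ELISA 24 h after dosing.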 To be noted: primary human coronary artery smooth muscle cells; actives raise or lower the signal.

Read-out in experiment [13]: Tissue Factor, F3 (gene 2152)
The experiment in a line: BSK_CASM3C_TissueFactor: BioMAP Diversity Plus: CASM3C Assay for Tissue Factor Biomarker Activity (AID 2283052).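 Note: cell surface tissue factor protein level read by ELISA.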 To be noted: primary human coronary artery smooth muscle cells; actives raise or lower the signal.

Read-out in experiment [14]: Interferon-gamma inducible Protein 10 (IP10), CXCL10 (gene 3627)
The experiment in a line: BSK_hDFCGF_IP10: BioMAP Diversity Plus: hDFCGF Assay for Interferon-gamma inducible Protein 10 (IP10) Biomarker Activity (AID 2283053). The note with it: primary human foreskin fibroblasts; actives raise or lower the signal. The method, boiled down: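 Human foreskin fibroblast primary cells (hDFCGF system) were dosed with chemical and assayed at 24 h; IP-10 measured by ELISA. Activity fitted bidirectionally relative to DMSO negative control as baseline.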

Read-out in experiment [15]: Urokinase-type plasminogen activator receptor (uPAR), PLAUR (gene 5329)
The experiment is described as follows: BSK_CASM3C_uPAR: BioMAP Diversity Plus: CASM3C Assay for Urokinase-type plasminogen activator receptor (uPAR) Biomarker Activity (AID 2283054).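 Note: cell-surface uPAR protein level quantified by ELISA.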 The note with it: primary human coronary artery smooth muscle cells; actives raise or lower the signal.

Read-out in experiment [16]: Vascular cell adhesion molecule 1 (VCAM1), VCAM1 (gene 7412)
The experiment in a line: BSK_CASM3C_VCAM1: BioMAP Diversity Plus: CASM3C Assay for Vascular cell adhesion molecule 1 (VCAM1) Biomarker Activity (AID 2283055).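 Note: VCAM-1 protein level quantified by ELISA on the cells.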 The note with it: primary human coronary artery smooth muscle cells; actives raise or lower the signal.

Read-out in experiment [17]: Epidermal growth factor receptor (EGFR), EGFR (gene 1956)
The experiment in a line: BSK_hDFCGF_EGFR: BioMAP Diversity Plus: hDFCGF Assay for Epidermal growth factor receptor (EGFR) Biomarker Activity (AID 2283057). The note with it: primary human foreskin fibroblasts; actives raise or lower the signal. The method, boiled down: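 Primary human foreskin fibroblasts were exposed to compound for 24 h, after which cell-surface EGFR was quantified by ELISA. Activity was fitted bidirectionally against the DMSO negative control as baseline.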

Read-out in experiment [18]: Interleukin-8 (IL8), CXCL8 (gene 3576)
The experiment in a line: BSK_hDFCGF_IL8: BioMAP Diversity Plus: hDFCGF Assay for Interleukin-8 (IL8) Biomarker Activity (AID 2283058). The note with it: primary human foreskin fibroblasts; actives raise or lower the signal. The method, boiled down:
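Fibroblast monolayers (human foreskin, hDFCGF) received test chemical for 24 h before ELISA detection of IL-8; either increases or decreases relative to DMSO count as activity.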

Read-out in experiment [19]: Collagen III, COL3A1 (gene 1281)
The experiment is described as follows: BSK_hDFCGF_CollagenIII: BioMAP Diversity Plus: hDFCGF Assay for Collagen III Biomarker Activity (AID 2283056). The note with it: primary human foreskin fibroblasts; actives raise or lower the signal. The method, boiled down: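 Response relative to DMSO, fitted in both directions, reflects ELISA-measured collagen III in human primary skin fibroblasts 24 h after compound addition.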

Experiment [20] can be described thus: BSK_hDFCGF_Proliferation: Cell Proliferation Assessment in the BioMAP Diversity Plus: hDFCGF Assay (AID 2283059).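 Note: curves fitted for both rise and fall of signal versus DMSO baseline.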 To be noted: primary human foreskin fibroblasts. The method, boiled down: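 Steps: dose primary human dermal fibroblasts (foreskin); […] fix in 10% TCA; stain with 0.1% SRB; read 560 nm; fit gain or loss of signal against DMSO.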

“And” between values parts separate entries of the source, which are not always exact repeats. Equal values may be shown once. More than one record can exist for a structure, and the calls need not agree. The source made the active and inactive calls. Rule for the calls: active = hit-call score of the fitted dose curve at least 0.9, where 1 is the maximum; inactive = score below 0.9.

Take `CN(C)[C@@H]1C(=O)C(C(N)=O)=C(O)[C@@]2(O)C(=O)C3=C(O)c4c(O)cccc4[C@@](C)(O)[C@H]3[C@H](O)[C@@H]12`: the result in experiment [1], in [2], in experiment [3], in [4], in experiment [5] and in experiment [6] was inactive. Moreover, the result in [7], in experiment [9], in [10], in [11], in experiment [12] and in [13] was inactive. For the same molecule, the outcome in [14], in experiment [15], in [16], in [17] and in experiment [18] was inactive. Moreover, the AC50 (in general, the concentration giving half of the maximal activity seen) in [8] was 28.7 µM (active) and 11 µM (active); in [14], 29.9 µM (active).
As for `FC(F)C(F)(F)OCC(Cn1cncn1)c1ccc(Cl)cc1Cl` (stereo unspecified), the result in [1], in [2], in experiment [3], in experiment [4], in experiment [5] and in experiment [6] was inactive. The result in experiment [7], in experiment [8], in [9], in experiment [10], in experiment [11] and in experiment [12] was inactive. Moreover, the result in experiment [13], in experiment [15], in experiment [16], in experiment [19], in [17] and in experiment [18] was inactive. Also, in experiment [14], the half-maximal activity concentration (AC50) was 27.8 µM (active).
On to `CSc1nnc(C(C)(C)C)c(=O)n1N`, for which the result in experiment [1], in [2], in [3], in experiment [4], in experiment [5] and in experiment [7] was inactive. Further, the outcome in experiment [8], in experiment [9], in [10], in [11], in experiment [12] and in experiment [13] was inactive. Further, the result in experiment [16], in [17] and in experiment [18] was inactive. Besides, the AC50 was 4.43 µM (active) in experiment [6], 12.7 µM (active) in experiment [14], 1.32 µM (active) in experiment [15] and 3.97 µM (active) in experiment [19].
As to `COc1ccc(C(=CC(=O)N2CCOCC2)c2ccc(Cl)cc2)cc1OC`, the result in experiment [1], in experiment [2], in experiment [3], in experiment [4], in [6] and in [8] was inactive. Moreover, the result in [9], in [10], in experiment [11], in experiment [12], in [13] and in [14] was inactive. Besides, the outcome in [15], in [19], in experiment [17] and in experiment [18] was inactive. The AC50 was 2.5 µM (active) in experiment [5], 6.65 µM (active) in [7] and 7.56 µM (active) in [16].
In the case of `CC(C)[C@H](C(=O)O[C@H](C#N)c1cccc(Oc2ccccc2)c1)c1ccc(Cl)cc1`, the outcome in [1], in experiment [2], in experiment [3], in experiment [4], in experiment [5] and in experiment [6] was inactive. The outcome in experiment [7], in experiment [9], in [10], in experiment [11], in [13] and in experiment [14] was inactive. The result in experiment [15], in [16], in [19], in experiment [17] and in [18] was inactive. Further, the AC50 in experiment [8] is 9.47 µM (active); in [12], 4.81 µM (active); in experiment [20], 3.36 µM (active).
In the case of `CCOP(=O)(SC(C)CC)N1CCSC1=O` (stereo unspecified), the result in experiment [1], in experiment [2], in experiment [3], in experiment [4], in experiment [5] and in [6] was inactive. For the same molecule, the result in experiment [7], in experiment [8], in experiment [9], in [10], in experiment [11] and in [12] was inactive. For the same molecule, the outcome in experiment [13], in experiment [14], in [15], in [16], in experiment [19] and in experiment [17] was inactive. For the same molecule, the outcome in [18] and in [20] was inactive.
